Assay results from PubChem BioAssay (NCI).
About 79,000 compounds went through this panel and 15% of them were active in at least one assay; those are over-represented in the sample as a whole. Values without a mark were called inactive. Activity calls are given as the source filed them. No stated cut-off is given here; in the data, active means growth inhibition above about 70%; inactive means the rest.

How the values were obtained:
[1] = NCI Yeast Anticancer Drug Screen. Data for the rad50 strain (AID 155);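 further: 0% = growth of vehicle-only cultures of the same strain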; details: S. cerevisiae rad50 strain growth inhibition, stronger effect = higher value
Procedure, shortened: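 Inhibition values express reduced yeast growth in compound-treated cultures relative to vehicle-treated controls.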

[2] = NCI Yeast Anticancer Drug Screen. Data for the mec2-1 strain (AID 157); details: S. cerevisiae mec2-1 strain, stronger effect = higher value
Procedure, shortened: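 Readout is yeast growth inhibition, normalised to vehicle-treated controls, in the mec2-1 strain exposed to compound.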

[3] = NCI Yeast Anticancer Drug Screen. Data for the sgs1 mgt1 strain (AID 161);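 further: 0% = growth of cultures given vehicle only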; details: S. cerevisiae sgs1 mgt1 strain, stronger effect = higher value
Procedure, shortened: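 This yeast growth screen uses a strain with defined DNA-repair lesions; compound-treated growth is compared with vehicle-treated growth.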

[4] = NCI Yeast Anticancer Drug Screen. Data for the cln2 rad14 strain (AID 165);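 further: 0% = growth equal to vehicle treated cultures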; details: S. cerevisiae cln2 rad14 strain, stronger effect = higher value
Procedure, shortened: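 Relative to vehicle controls, growth inhibition of compound-treated cln2 rad14 yeast was recorded.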

[5] = NCI Yeast Anticancer Drug Screen. Data for the bub3 strain (AID 167); details: S. cerevisiae bub3 mutant strain, stronger effect = higher value
Procedure, shortened: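 Steps: expose the mutant yeast strain to compound; grow alongside vehicle-treated cultures; measure growth; express inhibition against the vehicle cultures.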

[6] = NCI Yeast Anticancer Drug Screen. Data for the mlh1 rad18 strain (AID 175); details: S. cerevisiae mlh1 rad18 strain growth inhibition, stronger effect = higher value
Procedure, shortened: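 Test agents were incubated with a yeast strain of defined genotype (DNA damage repair defect). Inhibition of growth was derived by comparison with vehicle-exposed cultures.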

[7] = at 5.0 µM (retest, dose inferred, filed as 0.5)
[8] = at 50.0 µM (retest, dose inferred, filed as 5.0)

Compound	growth inhibition [1, 7] [%]	growth inhibition [1, 8] [%]	growth inhibition ([1]; at 50.0 µM)	growth inhibition [2, 7] [%]	growth inhibition [2, 8]	growth inhibition ([2]; at 50.0 µM)	growth inhibition [3, 7] [%]	growth inhibition [3, 8]	growth inhibition ([3]; at 50.0 µM)	growth inhibition [4, 7] [%]	growth inhibition [4, 8]	growth inhibition ([4]; at 50.0 µM)	growth inhibition [5, 7] [%]	growth inhibition [5, 8]	growth inhibition ([5]; at 50.0 µM)	growth inhibition [6, 7] [%]	growth inhibition [6, 8]	growth inhibition ([6]; at 50.0 µM)
CCOP(=O)(Oc1ccc([N+](=O)[O-])cc1)c1ccccc1C(C)C (configuration not stated)	11	49	90.8% (active)	25	70% (active)	90.8% (active)	-11	92% (active)	95.6% (active)	40	34%	95.6% (active)	12	49%	96.8% (active)	-11	77% (active)	96.7% (active)
CC(C)(c1ccccc1)c1ccc(O)cc1	-5	58	98% (active)	-38	88% (active)	99% (active)	-7	46%	99.7% (active)	-9	71% (active)	98.8% (active)	-23	97% (active)	99.5% (active)	-8	97% (active)	99.5% (active)
CCc1ccc([O-])c(C=NCCCN(C)CCCN=Cc2cc(C)ccc2[O-])c1.[Co+3].[N-]=[N+]=[N-]	-10	7	22.1%	-8	15%	-12.9%	-4	6%	50.5%	-20	0%	-34.5%	1	8%	-11.2%	-4	-7%	0.85%
COC(=O)CC1(C(=O)O)CC2(Cl)C(Cl)=C(Cl)C1(Cl)C2(Cl)Cl (configuration not stated)	4	30	65.9%	10	52%	47.4%	6	49%	75% (active)	17	56%	83.5% (active)	1	41%	36.8%	7	57%	61.4%
